Data on 25 molecules can be found in PubChem BioAssay.

Calls of active or inactive are those of the source.

Homeobox protein Hox-A13 (Mus musculus), sequence (Q62424 whole entry, looked up): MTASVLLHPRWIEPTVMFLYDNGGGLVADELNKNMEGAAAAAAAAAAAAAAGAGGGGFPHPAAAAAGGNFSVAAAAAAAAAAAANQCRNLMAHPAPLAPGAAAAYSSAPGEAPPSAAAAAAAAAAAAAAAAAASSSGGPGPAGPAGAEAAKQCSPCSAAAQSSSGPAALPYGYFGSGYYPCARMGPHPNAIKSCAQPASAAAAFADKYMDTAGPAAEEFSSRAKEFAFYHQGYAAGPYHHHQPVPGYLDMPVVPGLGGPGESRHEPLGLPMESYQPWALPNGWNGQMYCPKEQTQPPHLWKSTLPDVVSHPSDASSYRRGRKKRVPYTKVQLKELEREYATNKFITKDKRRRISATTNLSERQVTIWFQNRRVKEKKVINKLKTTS

The test addresses Homeobox protein Hox-A13 (Mus musculus) (UniProt Q62424). Nature of the test: disruptors of Hoxa13 oligonucleotide interaction – biochemical, fluorescence polarization, labeled oligonucleotide, primary screen (AID 1185). To be noted: Hoxa13:DNA binding, 15 min, higher = more signal, called active from +8 up or from −8 down. For orientation: Fluorescence polarisation rises when a labelled molecule tumbles more slowly, as on binding a larger partner.
Regarding `COC(=O)CC=C[C@H](C)[C@@H](OCc1cccc(Br)c1)[C@@H](C)[C@H](OC)C1CCCCC1`, the z-score is 0.0373 (inactive).

`C=C(C)C(=O)OCC1CN2[C@@H](CC[C@@H](C)[C@@H]2c2ccc(Br)cc2)C(=O)O1` (stereo not given in full): the z-score was -1.71 (inactive).

`CCC(=O)[C@@]1(O)C(=O)N2C(=C3C(=O)OCC[C@@H]31)N(Cc1ccccc1)C(C)=C(C(=O)OC)[C@H]2c1ccccc1`: the z-score was -0.219 (inactive).

Consider `COc1cccc([C@H]2Oc3ccc(OC)cc3C(=NO[C@H](C)c3cn([C@H](CO)Cc4ccccc4)nn3)[C@@H]2O)c1`, for which the z-score was -6.29 (inactive).

For the molecule `O=C1C[C@@H](O)[C@@H](O)[C@@H]2[C@@H]3C(=O)N(Cc4ccccc4)C(=O)[C@@H]3CC[C@@H]12`, the z-score is -0.967 (inactive).

With `CCOC(=O)[C@H](Cc1ccccc1)NC(=O)CCC1CC(OC(=O)NCCc2ccc(F)cc2)CC2(CCCC(COC(=O)NCCc3ccccc3OC)O2)O1` (stereo not given in full), the z-score was -2.27 (inactive).

Take `O=C1C[C@@H](O)[C@@H](O)[C@@H]2[C@@H]3C(=O)N(Cc4ccc5c(c4)OCO5)C(=O)[C@@H]3CC[C@H]12`: the z-score was -0.523 (inactive).

In the case of `CCOC(=O)[C@H](CC(C)C)NC(=O)CCC1CC(OC(=O)NCCc2ccc(F)cc2)CC2(CCCC(COC(=O)NCCC(C)C)O2)O1` (stereo not given in full), the z-score is -2.83 (inactive).

As to `COC(=O)CC=C[C@@H](C)[C@@H](C=NO[C@@H](C)c1cn([C@H](CO)Cc2ccccc2)nn1)OC`, the z-score was -0.41 (inactive).

For `C[C@@H](c1ccccc1)N1C(=O)[C@H]2[C@H]3[C@H](O)[C@H](O)CC(=O)[C@H]3CC[C@H]2C1=O`, the z-score was 0.0632 (inactive).

For `CC(CCN1CCCCc2nc(C)c(C)cc21)=NOC[C@@H](C)[C@H](OCc1ccccc1)C(C)C`, the z-score was -2.47 (inactive).

Turning to `COC(=O)[C@@H]1CC[C@H](C)[C@@H](c2ccc(C)cc2)N1C(=O)c1ccc(C=NO[C@H](C)c2cn([C@@H]3COC[C@H]3O)nn2)cc1`, the z-score is -6.19 (inactive).

`C=CC[C@@H]1C=C[C@H](ON=C(C)CCC(=O)OC[C@H]2O[C@H](C#Cc3ccccc3)C=C[C@@H]2Oc2ccc(C)cc2)[C@@H](CO)O1`: the z-score is -4.14 (inactive).

As to `CON=CC[C@@H]1C=C[C@H](OC(C)=O)[C@@H](COC(C)=O)O1`, the z-score is 0.463 (inactive).

Regarding `C=Cc1ccc([C@H]2N[C@H](C(=O)O)CC[C@@H]2C)cc1`, the z-score is -0.69 (inactive).

Take `O=C(NN=C1C[C@@H](O)[C@@H](O)[C@@H]2[C@@H]3C(=O)N(C4CCCCC4)C(=O)[C@@H]3CC[C@@H]12)OCc1ccccc1`: the z-score was -3.09 (inactive).

Consider `COc1ccc(O[C@H]2C=C[C@@H](c3ccccc3)O[C@@H]2CON=C2[C@H]3CCn4c(=O)n(-c5ccccc5)c(=O)n4[C@H]3[C@H](O)[C@@H]3O[C@H]23)cc1`, for which the z-score was -4.59 (inactive).

`CCOC(=O)[C@H](Cc1ccccc1)NC(=O)CCC1CC(OC(=O)NCc2cccc3ccccc23)CC2(CCCC(COC(=O)NCCC(C)C)O2)O1` (stereo not given in full): the z-score was -5.99 (inactive).

As for `CC(=O)OC[C@H]1O[C@H](C#Cc2ccccc2)C=C[C@@H]1OC(C)=O`, the z-score is -3 (inactive).

On to `CO[C@@H]1COC(=O)CC=C[C@@H](C)[C@@H]2C=C[C@H](O)[C@@H](COC(=O)CC=C[C@H]1C)O2`, for which the z-score was -2.1 (inactive).

`CC(C)[C@@H](OCc1ccccc1)[C@H](C)C=NOC[C@@H](O)COCc1ccco1`: the z-score is -2.74 (inactive).

As to `O=C1C[C@@H](O)[C@@H](O)[C@@H]2[C@@H]3C(=O)N(c4cccc(Oc5ccccc5)c4)C(=O)[C@@H]3CC[C@H]12`, the z-score is -0.14 (inactive).

As to `CC(C)CON=C1C[C@@H](O)[C@@H](O)[C@@H]2[C@@H]3C(=O)N(C4CCCCC4)C(=O)[C@@H]3CC[C@H]12`, the z-score is 0.866 (inactive).

Consider `CO[C@@H]1COC(=O)[C@@H](C)NC(=O)CC=C[C@@H](C)[C@H](NS(=O)(=O)c2ccc(C)cc2)COC(=O)[C@H](C)NC(=O)CC=C[C@H]1C`, for which the z-score was -0.348 (inactive).

In the case of `C[C@H]1CC[C@H]2C(=O)OC(CO)CN2[C@@H]1c1ccc(Br)cc1` (stereo not given in full), the z-score was -0.52 (inactive).
